For part of these data: Potency and affinity values are given separately. Calls of active or inactive are those of the source.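 The calls were made as follows, unless noted: active = dose curve with midpoint inside tested range, moderate steepness, plateau gap beyond fit error, low compound glow and bead-link interference; inactive = the rest.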
Key:
[1] = biological target: Cell division control protein 42 homolog (Homo sapiens) (UniProt P60953); experiment: inhibition of fluorescent GTP binding to constitutively active Cdc42 – biochemical, multiplex bead flow cytometry, Bodipy-FL-GTP, dose response (AID 1333;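 active = fitted half-maximal concentration within the tested dose range, moderate curve steepness, a statistically real signal drop, and little compound fluorescence or tag-binding interference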)
[2] = biological target: Cell division control protein 42 homolog (Homo sapiens) (UniProt P60953); experiment: inhibition of fluorescent GTP binding to wildtype Cdc42 – biochemical, multiplex bead flow cytometry, Bodipy-FL-GTP, dose response (AID 1334;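 active = fitted half-maximal concentration within the tested range, moderate curve steepness, significant signal drop, and little compound fluorescence or bead-linkage interference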); conditions: bead-based flow cytometry, Bodipy-FL-GTP binding to GST-Cdc42; at 100 µM (top of the series) unless noted
[3] = biological target: GTPase HRas (Homo sapiens) (UniProt P01112); experiment: Ras wt fluorescent GTP loading blockade – biochemical, wildtype, multiplex bead flow cytometry, dose response (AID 1335;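 active = fitted half-maximal concentration within 10 nM to 100 µM, steepness 0.5 to 2, significant signal drop, low assay interference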); conditions: bead-based flow cytometry, Bodipy-GTP binding to GST-Ras; at 100 µM (top of the series) unless noted
[4] = tested on: Ras-related protein Rab-7a (dog), GTP binding; experiment: blockers of fluorescent GTP binding to Rab7 – biochemical, wildtype, multiplex bead flow cytometry, dose response (AID 1336; call rule not given here)
[5] = biological target: Ras-related C3 botulinum toxin substrate 1 (Homo sapiens) (UniProt P63000); experiment: inhibition of wildtype Rac1 nucleotide loading – biochemical, multiplex bead flow cytometry, dose response (AID 1340); conditions: GST-Rac1 beads, Bodipy-FL-GTP binding; at 100 µM (top of the series) unless noted
[6] = biological target: GTPase HRas (Homo sapiens) (UniProt P01112); experiment: blockade of GTP loading onto mutant Ras – biochemical, activated mutant, multiplex bead flow cytometry, dose response (AID 1341;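 active = dose-response curve with midpoint inside the tested range, moderate steepness, significant amplitude and little compound fluorescence or bead-attachment interference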;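 also: GST-tagged constitutively activated Ras mutant immobilized on beads and multiplexed with other GTPases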)

Sequence of GTPase HRas (Homo sapiens) (P01112 whole entry, looked up): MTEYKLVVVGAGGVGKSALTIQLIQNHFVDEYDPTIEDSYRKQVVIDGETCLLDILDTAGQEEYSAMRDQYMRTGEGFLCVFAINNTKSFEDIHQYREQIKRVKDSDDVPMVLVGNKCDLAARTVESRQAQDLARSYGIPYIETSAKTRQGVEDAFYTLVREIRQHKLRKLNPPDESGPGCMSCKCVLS
Sequence of Cell division control protein 42 homolog (Homo sapiens) (P60953 whole entry, looked up): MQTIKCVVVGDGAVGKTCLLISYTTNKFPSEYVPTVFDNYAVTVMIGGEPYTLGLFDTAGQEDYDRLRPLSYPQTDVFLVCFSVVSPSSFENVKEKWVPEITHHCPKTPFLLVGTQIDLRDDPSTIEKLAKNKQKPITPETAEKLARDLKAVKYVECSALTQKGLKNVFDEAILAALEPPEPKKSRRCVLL

Row | Compound | outcome [1] | fluorescence, percent of control (lower = inhibition) [2] | GTP binding, percent of control [3] | outcome [4] | GTP binding signal, raw median fluorescence (lower = inhibition) (MCF (arbitrary fluorescence units)) [5] | outcome [6]
1 | CC(=O)Nc1ccc(Nc2ccc3c4c(cc(=O)n3C)-c3ccccc3C(=O)c24)cc1 | inactive | 34.8% | 80.5% | inactive | 205 | inactive
2 | Cc1ccc(S(=O)(=O)Cc2ccc(C(=O)N3CCN(c4cc(C)ccc4C)CC3)o2)cc1 | inactive | 35% | 59.9% | inactive | 0 | inactive
3 | O=C(/C=C/c1c(Cl)nc2ccccn12)N1CCCCC1 | inactive | 33.3% | 80.9% | inactive | 245 | inactive
4 | Cc1ccc(C(=O)O)c(NCc2c(C)cccc2C)n1 | inactive | 58.8% | 224% | inactive | 54.1 | inactive
5 | COc1cc(/C=N/NC(=O)Nc2cccc3nsnc23)cc(OC)c1OC | inactive | 60.6% | 105% | inactive | 126 | inactive
6 | Cc1cc(/C=c2\sc3nc4ccccc4n3c2=O)c(C)n1-c1ccc(C(=O)O)cc1 | inactive | 18.4% | 70.1% | inactive | 204 | inactive
7 | O=C(Nc1ccccc1C(=O)N1CCOCC1)C1CCC(=O)N1C1CCCC1 (stereo not given) | inactive | 51.3% | 62.7% | inactive | 210 | inactive
8 | O=[N+]([O-])c1ccc2c(c1)c(-c1ccccc1)nc1nncn12 | inactive | 31.3% | 72.1% | inactive | 203 | inactive
9 | C=CCN(CC=C)S(=O)(=O)c1ccc(C(=O)Nc2nc3c(s2)CCc2ccccc2-3)cc1 | inactive | 51.4% | 57.3% | inactive | 0 | inactive
10 | COC(=O)c1ccc(/C=N/Nc2nc(-c3ccc(Cl)cc3Cl)cs2)cc1 | inactive | 39.1% | 81.6% | inactive | 242 | inactive
11 | Cn1nc(C(=O)Nc2cccnc2)c2ccccc2c1=O | inactive | 49% | 111% | inactive | 135 | inactive
12 | O=C1c2ccccc2C(=O)N1CCCCN(C(=O)c1cc2ccccc2oc1=O)c1ccc(Cl)cc1 | inactive | 51.3% | 60.9% | inactive | 210 | inactive
13 | CC1(C)CC2CC(C)(CN2C(=O)c2cccs2)C1 (stereo not given) | inactive | 43.3% | 59.5% | inactive | 184 | inactive
14 | Cc1cc(C)n2nc(SCCOc3ccc(F)cc3)nc2n1 | inactive | 42.7% | 78.4% | inactive | 166 | inactive
15 | Cc1ccc(/C=N/N(C)C2=NS(=O)(=O)c3ccccc32)o1 | inactive | 27.1% | 57.3% | inactive | 132 | inactive
16 | CCOC(=O)c1c(C)[nH]c(C)c1C(=O)COc1ncnc2cc([N+](=O)[O-])ccc12 | inactive | 33.9% | 76.2% | inactive | 186 | inactive
17 | CCCOC(=O)c1c(NC(=O)CCC(=O)O)sc2c1CCCCC2 | inactive | 32.9% | 79% | inactive | 282 | inactive
18 | O=S1(=O)N=C(N=Nc2c(O)[nH]c3ccccc23)c2ccccc21 | inactive | 27.7% | 62.5% | inactive | 129 | inactive
19 | CCC(/C=C1\Sc2ccc(OC)cc2N1CCO)=C\c1sc2ccc(OC)cc2[n+]1CCO | inactive | 22.6% | 46.8% | inactive | 187 | inactive
20 | CCN(c1ccc(N=Cc2c(O)n(Cc3ccc(OC)cc3)c(=O)c3ccccc23)cc1)C(C)C | inactive | 154% | 196% | inactive | 452 | inactive
21 | COc1cc2nc(=S)n(CCCN3CCOCC3)c(N)c2cc1OC | inactive | 38.1% | 79.4% | inactive | 151 | inactive
22 | O=C(O)CCCCCNS(=O)(=O)c1cccc2c1C(=O)c1ccccc1C2=O | inactive | 32.5% | 45.9% | inactive | 0 | inactive
23 | CCC(C)C(=O)Nc1ccc(OC)cc1OC (stereo not given) | inactive | 92.4% | 161% | inactive | 186 | inactive
24 | O=c1c2ccccc2nc2c3ccccc3c(NCc3ccco3)nn12 | inactive | 80.4% | 122% | inactive | 144 | inactive
25 | COc1ccc(-n2c(C)cc(/C=C3\SC(=S)N(Cc4ccco4)C3=O)c2C)cc1 | inactive | 75.8% | 89.9% | inactive | 230 | inactive
26 | Clc1ccccc1-c1ccc(/C=N/Nc2nncc(-c3ccccc3)n2)o1 | inactive | 39% | 89.5% | inactive | 220 | inactive
27 | Cc1ccc(C)c(OCCSc2nc3ccccc3n2CC(=O)O)c1 | inactive | 59.6% | 88.1% | inactive | 29.2 | inactive
28 | O=C(O)CC/C(=C\c1ccc(N2CCOCC2)c([N+](=O)[O-])c1)c1nc2ccccc2s1 | inactive | 28.1% | 71.9% | inactive | 212 | inactive
29 | O=C(Nc1cccc(Cl)c1)N1CCN(c2ncccn2)CC1 | inactive | 47.5% | 60.6% | inactive | 201 | inactive
30 | COc1ccc(OCc2ccccc2Br)c(C(=O)O)c1 | inactive | 53% | 217% | inactive | 49.3 | inactive
